Assay outcomes as filed in PubChem BioAssay.
Pf growth 96h – inhibits malaria parasite growth, 96 h; P. falciparum luciferase reporter growth, 96 h; Potency, µM (series often up to 28.7 µM), for the others: at the highest dose activity change, negative = inhibition, actives largely listed as inhibitors; hit rate 6.9% among 320,000; further: potency means the concentration at half of the fitted maximal effect; on the % scale 0 is the no-effect control and ±100 the full control effect
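Luminescence readout: decreased luciferase signal marks inhibited growth of reporter-expressing P. falciparum in infected red cells (2% hematocrit, 0.05% parasitemia final), exposed to compound two generations (96 h, 37 C, 5% CO2).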
Pf growth 48h – P. falciparum growth inhibition at 48 hours (one generation). Potency, µM (top dose mostly 28.7 µM), for inactives: top-dose activity change, negative = inhibition, most hits filed as inhibitors. hit rate 5.9% among 310,000. P. falciparum luciferase growth in erythrocytes, 48 h; further: potency means the concentration at half of the fitted maximal effect; on the % scale 0 is the no-effect control and ±100 the full control effect
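Cell-based growth assay: transgenic P. falciparum expressing firefly luciferase, cultured in red cells within RPMI 1640 containing 0.5% w/v Albumax, 24 mM bicarbonate and gentamycin. A drop in luciferase activity indicates inhibition.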
Cycloheximide cs – counter-screen hit for Shiga toxin inhibitors, cycloheximide; hit rate 12% among 300,000; cell reporter, cycloheximide protein synthesis inhibition counterscreen; max response, %; in the data active means max response mostly above about 13%, no sharp cut-off; inactive means mostly below about 14%; further: read at 38.3 µM for the half of the compounds with a filed dose; 0% is about no effect
NS1 inh – inhibitors of influenza NS1 protein function | Potency, µM (doses to about 46.1 µM), inactives show top-dose activity, positive = more growth | hit rate 0.4% among 270,000; calls by dose curve; further: potency means the concentration at half of the fitted maximal effect; actives are rising curves; nearly all actives have a fitted effect of over 50% in size
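S. cerevisiae expressing influenza A NS1, grown in glucose, washed, then diluted 1:100 into pH 6.0 -URA galactose medium with 23 nl compound. Growth recovery read as OD600; NS1-free strain serves as control.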
Shiga toxin inh – Shiga toxin inhibition; Vero cells, Shiga toxin protein synthesis inhibition reporter; inhibition, % at 38.7 µM; hit rate 9.2% among 290,000; AID 2315; in the data active means inhibition mostly above about 28%, no sharp cut-off; inactive means mostly below about 43%; further: 0% is about no effect
The depositor's hits bear a star; i = inactive; ? = inconclusive; · = no result shown; + = active, no number. This is a sample that favours compounds with a hit; in the whole collection about 21% have one here. Unless noted, the call rests on the fitted dose curve; in most records, active means well fitted inhibition curve with a large enough effect; inconclusive means small, poorly fitted or top-dose-only effect, or another doubt; inactive means no such curve, though single readings can be large or run the other way.

SMILES | Pf growth 96h | Pf growth 48h | Cycloheximide cs | NS1 inh | Shiga toxin inh
COc1ccccc1C1=Nn2c(nnc2-c2ccccc2C)SC1 | · | · | -3 | · | -14
COc1ccccc1N1CCN(/N=C/c2ccccc2C(=O)O)CC1 | 5% | -16% | 17* | 7% | 28*
COc1ccc(C2C(C(C)=O)=C(O)C(=O)N2c2ccc(Br)cc2)cc1 (stereo unspecified) | 14% | -7% | 16 | 19% | 11
COc1ccc(/C=N/OC/C(O)=C(\C#N)c2nc3ccccc3[nH]2)cc1OC | -11% | -5% | 5 | 6% | 9
Cc1cc(C)nc(SCC(=O)OCN2C(=O)c3ccccc3C2=O)n1 | -24% | 1.9µM* | -2 | 3% | -28
COC(=O)c1ccc(NC(=O)COc2ccc(C3C(C#N)=C(N)Oc4c3ccc3ccccc43)cc2OC)cc1 (stereo unspecified) | ? | ? | 8 | ? | 4
COC(=O)CSc1nnc(CNS(=O)(=O)c2ccc(Cl)cc2)n1C | · | 6% | -5 | 16% | -7
Nn1nnc2ccccc21 | 52% | 40% | 14* | -3% | 24
COc1cc(C2C(C#N)=C(N)Oc3c2ccc2ccccc32)ccc1OCC(=O)Nc1ccccc1C (stereo unspecified) | ? | 10µM* | -1 | 29% | -2
CCn1ncc(C2=NOC(C(=O)NCCc3ccccc3)C2)c1C (stereo unspecified) | 22% | · | -2 | -1% | -8
Fc1ccccc1-c1ccc(/C=N/Nc2nc3ccccc3[nH]2)o1 | 0.93µM* | ? | 50* | -16% | 49*
CC(C)CC(=O)Nc1ccc2c(c1)oc1ccccc12 | 115% | 363% | 45* | -37% | 167*
O=C(CSc1ccccn1)Nc1ccc2c(c1)oc1ccccc12 | -2% | 33% | 42* | -14% | 57*
N#Cc1ccc(N2Cc3ccccc3C2=NC(=O)c2cccs2)cc1 | -14% | 62% | 38* | 1% | +
Cc1ccc(NC(=O)c2ccccn2)c(Br)c1 | i | i | 52* | · | 89*
C1CCN(c2c3c(nc4nnnn24)CCCC3)CC1 | 10µM* | 5% | 1 | -8% | -20
COCCNC(=O)/C(C#N)=C/c1ccccc1Br | 16% | 0% | 13 | -36% | 12
CC(=O)Nc1c(O)n(C)c2ccccc12 | ? | 32% | 1 | 6% | 9
O=C(CSc1nc2ccccc2c(=O)n1Cc1ccco1)NCc1ccco1 | -3% | ? | 21 | 5% | 18
Cc1ccc(OCC(O)CN2CCC(Cc3ccccc3)CC2)c(C)c1 (stereo unspecified) | ? | -21% | -12 | -17% | -1
C[n+]1nc(Nc2cccc(F)c2)sc1-c1ccc(C(=O)O)cc1 | -4% | -6% | -3 | -5% | 17
CC1CCN(C(=O)Cn2ncc3c4ccccc4n(C)c3c2=O)CC1 | 33% | 31% | 1 | 4% | 21
CN(C)c1cccc(C(=O)NNC(=O)CSc2ccccc2)c1 | 15% | 6% | 13* | -10% | 26
COC(=O)C1=C(C)N(C)C(=O)NC1c1c(O)ccc2ccccc12 (stereo unspecified) | -28% | -11% | -2 | 6% | -12
O=C(NC1CCCC1)C(c1ccncc1)N(C(=O)c1ccco1)c1ccccc1 (stereo unspecified) | 6% | -38% | 4 | 6% | -11
SMILES | Pf growth 96h | Pf growth 48h | Cycloheximide cs | NS1 inh | Shiga toxin inh
C=C1C(=O)O[C@@H]2C[C@@H](C)[C@@H]3C=CC(=O)[C@@]3(C)[C@@H](OC(C)=O)[C@H]12 | 2.9µM* | 2.1µM* | -8 | -4% | -11
Cc1ccc(/C=N\NC(=O)c2csnn2)cc1 | 30% | 103% | 30* | 5% | 98*
CC(=O)Nc1cc(-c2nc3ccccc3o2)ccc1Cl | -9% | 0% | 11 | -4% | 47
O=C(NNC(=O)C1CC1)Nc1ccc(Cl)cc1 | -26% | 5% | 1 | -6% | 11
Cc1ccc(CSCCNC(=O)c2ccccc2)cc1 | -8% | ? | -2 | -26% | 35
O=C(Nc1ccccc1-c1ccccc1)c1ccc(=O)[nH]n1 | 15µM* | 81% | 46* | -5% | 83*
Cc1c(OCc2ccccc2)cccc1OCc1ccccc1 | 16% | 22% | 21* | -9% | 18
O=C(CNC(=O)c1ccc2c(c1)OCO2)Nc1cccc(Br)c1 | 0% | 6% | · | · | ·
